Structures are written as SMILES. Values without a mark were called inactive. Inconclusive results are not listed. Active and inactive are the calls of the source. Unless noted, the call rests on the fitted dose curve.

Here are results for eight compounds from PubChem BioAssay (Tox21).

A short description of test [1]: Nuclear factor erythroid 2-related factor 2/antioxidant responsive element (Nrf2/ARE) small molecule agonists: qHTS cell viability counter screen in human keratinocytes (AID 1919968; active means well fitted curve in the direction sought with a large enough effect in the repeat runs; an effect the other way counts as inactive or inconclusive; further: nearly all actives have a fitted effect of over 55% in size; further: potency means the concentration at half of the fitted maximal effect). In outline: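 Cells of the KeratinoSens line were plated at 1,500 per well and left for 5 h before compound transfer from DMSO stocks. After a 23 h incubation (37 C, 5% CO2), CellTiter-Fluor was added. Signal was taken as fluorescence intensity 1 h later.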
(Quantitative high-throughput screening tests each substance at several concentrations.)

Test [2] can be described thus: Nuclear factor erythroid 2-related factor 2/antioxidant responsive element (Nrf2/ARE) small molecule agonists: luciferase reporter gene qHTS assay in human keratinocytes (AID 1919969). Further: nearly all actives have a fitted effect of over 35% in size. Further: potency means the concentration at half of the fitted maximal effect.
The target of test [3] is KiSS-1 receptor (Homo sapiens) (UniProt Q969F8). The test is described as follows: Human kisspeptin (KISS1R) small molecule agonists, calcium flux assay in KISS1R-HEK293 cells (AID 1920064; active means well fitted curve in the direction sought with a large enough effect in the repeat runs; an effect the other way counts as inactive or inconclusive). The method, boiled down:
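Cell line: HEK293, stable human KISS1R. Dye loading 1 h at 37 C after 18 h culture. Read: kinetic fluorescence, 480/540 nm, 3 min at 1 s intervals.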
On the technique in general: A change in cytosolic calcium serves as a functional read-out for many receptors and channels.

Test [4] can be described thus: G protein-coupled receptor (GPCR) small molecule agonists, calcium flux assay: HEK293 wild type cell line counter screen (AID 1920065). The method, boiled down: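 Tox21 10K compounds, 15 concentrations each in triplicate, pin-transferred in DMSO onto dye-loaded cells; kinetic read at 480/540 nm for 3 min, 1 s intervals.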
A short description of test [5]: p53 small molecule agonists, cell-based qHTS assay with human liver microsomes (AID 1963577). The method, boiled down: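 In this qHTS, p53 response-element beta-lactamase cells receive test compound together with a microsome/NADPH activating system (0.5 mg/mL final each) and are incubated 16 h at 37 C before LiveBLAzer fluorescence detection.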
The nature of test [6]: p53 small molecule agonists, cell-based qHTS assay with rat liver microsomes (AID 1963578). The method, boiled down:
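Agonist mode in p53RE-bla reporter cells, with compounds co-incubated 16 h at 37 C alongside 0.5 mg/mL rat liver microsomes and 0.5 mg/mL NADPH (final), followed by a 2 h LiveBLAzer detection step.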

Test [7] can be described thus: p53 small molecule agonists, cell-based qHTS assay: qHTS cell viability counter screen (AID 1963581). Further: nearly all actives have a fitted effect of over 45% in size. In outline: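 ATP content measured by luminescence in HCT-116 p53RE-bla cells treated 16 h at 37 C, same wells as the reporter screen.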
In test [8] the target is Muscarinic acetylcholine receptor M1 (Homo sapiens) (UniProt P11229). Kind of test: Cholinergic receptor muscarinic 1 (CHRM1) small molecule antagonists, cell-based qHTS assay (AID 1963588). Further: nearly all actives have a fitted effect of over 40% in size. Further: potency means the concentration at half of the fitted maximal effect. In outline: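 Compounds were tested at 15 concentrations in three independent runs. Dye-loaded CHRM1-CHO cells were exposed 5 min at room temperature before stimulation by acetylcholine added at 50nM. Intracellular calcium was read kinetically on FDSS for 3 min.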

Test [9] has the same target. The test is described as follows: Cholinergic receptor muscarinic 1 (CHRM1) small molecule agonists, cell-based qHTS assay (AID 1963589). Further: nearly all actives have a fitted effect of over 35% in size. The method, boiled down:
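Homogeneous fluorescence calcium flux, agonist mode. Human M1-expressing CHO cells; compound dosed at 15 concentrations, three independent runs; signal sampled every 1 sec.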

Test [10] concerns the target Beta-2 adrenergic receptor (Homo sapiens) (UniProt P07550). The test is described as follows: Adrenergic beta2 receptor (ADRB2) small molecule antagonists, cell-based qHTS assay (AID 1963592). Further: series mostly up to about 92 µM; nearly all actives have a fitted effect of over 50% in size. The method, boiled down: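 Assay format: CHO-ADRB2 cells, 18-20hr seeding at 37C/5% CO2, then compound plus 1nM isoproterenol agonist mix for 0.5hr RT. Homogeneous time-resolved fluorescence cAMP detection after 1hr, expressed as 665/615 nm ratio.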

The target of test [11] is D(2) dopamine receptor (Homo sapiens) (UniProt P14416). Kind of test: Dopamine D2 receptor (DRD2) small molecule agonists, cell-based qHTS assay (AID 1963594). Further: nearly all actives have a fitted effect of over 35% in size. Further: potency means the concentration at half of the fitted maximal effect. In outline:
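HEK293 cells stably expressing DRD2 were cultured 24 h at 37 C, then given Ro20-1724 (0.1 mM final) and compounds for 10 min at room temperature. NKH477 (200nM) was then added for 30 min. cAMP was read by HTRF.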

Test [12] is described as follows: p53 small molecule agonists, cell-based qHTS assay with human liver microsomes: qHTS cell viability counter screen (AID 1963579). Further: nearly all actives have a fitted effect of over 45% in size. Further: potency means the concentration at half of the fitted maximal effect. The method, boiled down: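 Metabolically activated exposure: compounds, human liver microsomes and NADPH (0.5 mg/mL final apiece) were added to p53RE-bla cells seeded 5 h earlier, left 16 h at 37 C, and then assessed for viability by CellTiter-Glo luminescence.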

A short description of test [13]: p53 small molecule agonists, cell-based qHTS assay with rat liver microsomes: qHTS cell viability counter screen (AID 1963580). Further: nearly all actives have a fitted effect of over 45% in size. In outline:
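Luminescent ATP readout (CellTiter-Glo, 30 min at room temperature) reports viability of p53RE-bla HCT-116 cells after 16 h at 37 C with test compounds under metabolic activation by rat liver microsomes and NADPH at 0.5 mg/mL final each.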

Test [14] addresses 5-hydroxytryptamine receptor 2A (Homo sapiens) (UniProt P28223). Kind of test: 5-hydroxytryptamine receptor 2A (HTR2A) small molecule antagonists, cell-based qHTS assay (AID 1963586). Further: nearly all actives have a fitted effect of over 45% in size. The method, boiled down:
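CHO cells stably expressing human HTR2A were plated for 18 h at 37 C, then loaded with calcium dye for 1 h. Compounds were preincubated 5 min at room temperature before DOI (4 nM solution) was added. Kinetic fluorescence was read for 3 min.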

The target is the same in test [15]. The test is described as follows: 5-hydroxytryptamine receptor 2A (HTR2A) small molecule agonists, cell-based qHTS assay (AID 1963587). Further: nearly all actives have a fitted effect of over 30% in size. The method, boiled down: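 HTR2A-CHO cells, plated 18 h at 37 C/5% CO2, dye-loaded 1 h at 37 C; compounds in DMSO added by pin tool (agonist mode). Intracellular calcium flux read as kinetic fluorescence on FDSS over 2 min at 1 s intervals.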

Test [16] is described as follows: cAMP Responsive Elements (CRE) small molecule agonists, cell-based qHTS assay (AID 1963590). In outline:
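HEK 293T cells stably bearing CRE-bla were plated at 2,000 cells per well and rested 18 h. Compounds, positive controls or DMSO were added for 3 h at 37 C. LiveBLAzer B/G substrate was then loaded for 2 h at room temperature.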

Test [17] is described as follows: cAMP Responsive Elements (CRE) small molecule antagonists, cell-based qHTS assay (AID 1963591; active means well fitted inhibition curve with a large enough effect in the signal ratio in the repeat runs, not every such curve was filed as active; the % refers to the signal ratio). The method, boiled down: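 First, CRE-bla HEK293T cells settled 18 h at 37 C. Next, compound and 0.25 uM final NKH477 were applied for 3 h. Last, LiveBLAzer B/G substrate was loaded for 2 h at room temperature.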
Test [18] has as its target D(2) dopamine receptor (Homo sapiens) (UniProt P14416). Kind of test: Dopamine D2 receptor (DRD2) small molecule antagonists, cell-based qHTS assay (AID 1963595; active means well fitted inhibition curve with a large enough effect in the signal ratio in the repeat runs, with a control signal flat; the % refers to the signal ratio). In outline:
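Antagonist mode in DRD2-HEK293 cells: after compound addition with 0.1 mM Ro20-1724, cells received quinpirole (12 nM) and NKH477 (200 nM) for 30 min at room temperature; HTRF cAMP read after 1 h detection.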

Test [19] concerns the target Gonadotropin-releasing hormone receptor (Homo sapiens) (UniProt P30968). The test is described as follows: Human gonadotropin-releasing hormone receptor (GnRHR) small molecule agonists, calcium flux assay in GnRHR-HEK293 cells (AID 1920063). Further: nearly all actives have a fitted effect of over 35% in size. In outline:
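Compounds dissolved in DMSO are pin-transferred onto dye-loaded GnRHR-HEK293 cells, which were seeded 18 h before at 37 C/5% CO2. Calcium signal is read as fluorescence intensity at 1 s intervals for 3 min.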

The nature of test [20]: p53 small molecule agonists, cell-based qHTS assay (AID 1963582; active means well fitted activation curve with a large enough effect in the signal ratio in the repeat runs, not every such curve was filed as active; the % refers to the signal ratio). The method, boiled down:
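16 h compound exposure (37 C) of p53 response element–bla cells, preceded by 5 h recovery at 37 C/5% CO2; read-out via LiveBLAzer B/G FRET substrate, 2 h RT, fluorescence intensity.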
On the % scale 0 is the no-effect control and ±100 the full control effect.

Chain of 5-hydroxytryptamine receptor 2A (Homo sapiens) (P28223 whole entry, looked up): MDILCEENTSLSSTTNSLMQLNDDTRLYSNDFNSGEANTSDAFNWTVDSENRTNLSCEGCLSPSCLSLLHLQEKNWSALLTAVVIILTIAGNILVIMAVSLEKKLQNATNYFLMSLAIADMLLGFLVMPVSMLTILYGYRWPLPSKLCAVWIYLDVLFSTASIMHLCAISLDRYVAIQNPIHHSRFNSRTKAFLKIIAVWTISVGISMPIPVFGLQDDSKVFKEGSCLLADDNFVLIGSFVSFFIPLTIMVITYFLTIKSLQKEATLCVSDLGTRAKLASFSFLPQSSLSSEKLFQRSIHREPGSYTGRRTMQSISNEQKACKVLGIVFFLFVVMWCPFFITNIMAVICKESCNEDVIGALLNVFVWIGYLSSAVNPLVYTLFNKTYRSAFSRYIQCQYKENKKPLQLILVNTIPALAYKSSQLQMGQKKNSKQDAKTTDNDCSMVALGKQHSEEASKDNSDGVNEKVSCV
Chain of Beta-2 adrenergic receptor (Homo sapiens) (P07550 whole entry, looked up): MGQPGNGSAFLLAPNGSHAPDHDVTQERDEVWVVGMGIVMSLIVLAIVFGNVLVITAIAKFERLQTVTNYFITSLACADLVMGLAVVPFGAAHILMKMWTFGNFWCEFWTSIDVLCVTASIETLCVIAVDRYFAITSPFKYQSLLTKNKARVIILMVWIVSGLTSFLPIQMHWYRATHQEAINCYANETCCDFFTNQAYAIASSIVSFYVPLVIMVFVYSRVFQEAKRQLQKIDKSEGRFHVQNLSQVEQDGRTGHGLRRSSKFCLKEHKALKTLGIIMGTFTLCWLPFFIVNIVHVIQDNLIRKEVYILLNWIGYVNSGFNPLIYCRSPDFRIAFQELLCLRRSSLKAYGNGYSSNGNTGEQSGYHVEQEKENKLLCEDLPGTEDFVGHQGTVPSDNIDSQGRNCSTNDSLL
Chain of KiSS-1 receptor (Homo sapiens) (Q969F8 whole entry, looked up): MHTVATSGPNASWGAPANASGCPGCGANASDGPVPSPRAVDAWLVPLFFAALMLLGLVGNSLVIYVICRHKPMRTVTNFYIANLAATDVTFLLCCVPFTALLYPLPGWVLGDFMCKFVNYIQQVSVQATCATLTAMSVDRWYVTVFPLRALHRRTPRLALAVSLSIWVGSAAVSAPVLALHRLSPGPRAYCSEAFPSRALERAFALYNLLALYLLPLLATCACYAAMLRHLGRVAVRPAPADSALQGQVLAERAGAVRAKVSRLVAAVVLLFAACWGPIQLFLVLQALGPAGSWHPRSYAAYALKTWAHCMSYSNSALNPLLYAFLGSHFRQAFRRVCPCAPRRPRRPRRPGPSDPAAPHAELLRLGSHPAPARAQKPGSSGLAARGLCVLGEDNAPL
Chain of D(2) dopamine receptor (Homo sapiens) (P14416 whole entry, looked up): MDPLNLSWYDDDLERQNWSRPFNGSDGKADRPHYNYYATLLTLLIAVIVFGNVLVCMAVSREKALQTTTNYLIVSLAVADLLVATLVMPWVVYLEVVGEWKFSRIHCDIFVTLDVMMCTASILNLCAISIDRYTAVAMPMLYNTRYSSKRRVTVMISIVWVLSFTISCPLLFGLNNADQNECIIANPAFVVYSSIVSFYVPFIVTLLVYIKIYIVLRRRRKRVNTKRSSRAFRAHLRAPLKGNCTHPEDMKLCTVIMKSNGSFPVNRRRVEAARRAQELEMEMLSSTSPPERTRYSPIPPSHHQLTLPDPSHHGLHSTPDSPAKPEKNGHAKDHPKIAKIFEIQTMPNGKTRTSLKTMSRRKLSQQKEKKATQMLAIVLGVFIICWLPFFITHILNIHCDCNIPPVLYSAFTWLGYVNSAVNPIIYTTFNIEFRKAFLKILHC
Chain of Muscarinic acetylcholine receptor M1 (Homo sapiens) (P11229 whole entry, looked up): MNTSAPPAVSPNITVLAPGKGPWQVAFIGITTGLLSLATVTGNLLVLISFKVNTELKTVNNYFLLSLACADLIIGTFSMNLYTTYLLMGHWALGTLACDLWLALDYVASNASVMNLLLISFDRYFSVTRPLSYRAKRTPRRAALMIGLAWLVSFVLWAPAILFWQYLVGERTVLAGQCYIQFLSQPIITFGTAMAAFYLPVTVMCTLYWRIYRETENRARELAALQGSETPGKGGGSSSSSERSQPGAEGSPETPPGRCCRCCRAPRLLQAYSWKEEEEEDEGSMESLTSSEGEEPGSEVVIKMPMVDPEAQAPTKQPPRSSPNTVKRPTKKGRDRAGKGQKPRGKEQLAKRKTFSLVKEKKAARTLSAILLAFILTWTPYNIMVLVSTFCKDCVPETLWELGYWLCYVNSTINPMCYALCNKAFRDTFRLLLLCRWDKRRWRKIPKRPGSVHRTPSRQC
Chain of Gonadotropin-releasing hormone receptor (Homo sapiens) (P30968 whole entry, looked up): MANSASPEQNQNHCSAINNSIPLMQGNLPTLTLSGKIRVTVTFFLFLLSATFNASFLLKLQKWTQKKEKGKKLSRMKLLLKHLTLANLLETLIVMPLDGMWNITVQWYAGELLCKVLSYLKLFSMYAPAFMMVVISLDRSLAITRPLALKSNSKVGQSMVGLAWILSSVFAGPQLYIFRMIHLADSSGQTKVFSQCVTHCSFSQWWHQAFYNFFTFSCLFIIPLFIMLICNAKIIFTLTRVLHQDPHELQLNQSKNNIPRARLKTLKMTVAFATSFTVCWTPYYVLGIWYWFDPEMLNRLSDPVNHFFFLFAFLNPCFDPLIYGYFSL

Turning to `COC12CC[C@@]3(C[C@@H]1C(C)(O)C(C)(C)C)[C@H]1Cc4ccc(O)c5c4[C@@]3(CCN1CC1CC1)[C@H]2O5` (stereo not given in full), the values for the Potency in [1] and in [8] were 30.4 µM (active) and 33.2 µM (active), respectively. Moreover, the Potency entry in test [2], in [3], in test [4], in test [5], in test [6] and in test [7] was “inactive” throughout. For the same compound, the Potency result in [9], in test [10] and in test [11] was “inactive” throughout.
For `O=C(N[C@H]1N=C(c2ccccc2F)c2cccc3c2N(CC3)C1=O)c1cc2ccccc2[nH]1`, the Potency entry in test [1], in test [2], in [3], in test [4], in test [6] and in test [12] was “inactive” throughout. For the same compound, the Potency result in test [13], in [14], in test [15], in test [8], in test [9] and in [16] was “inactive” each time. The Potency result in test [17], in test [10] and in test [18] was “inactive” throughout. For the same compound, the Potency in [11] is 8.74 µM (active).
With `Clc1c(Cl)c(Cl)c(Cl)c(Cl)c1Cl`, the activity change, negative = cytotoxicity is 1.8% [at 8.39 µM] in test [1], -8.08% [at 5.99 µM] in test [12] and 19.3% [at 5.99 µM] in [7]. Further, the activity, positive = activation in test [2] was 1.26% [at 8.39 µM]. In addition, the activation in test [3] was 2.59% [at 6.97 µM]; in test [4], 0.0562% [at 5.23 µM]; in [6], -0.077% [at 5.99 µM]; in test [15] it was -3.36% [at 7.02 µM]; in [9], 0.839% [at 6.97 µM]; in test [16], 0.371% [at 8.39 µM]. For the same compound, the activity, negative = inhibition in test [14] is 3.79% [at 5.62 µM]; in [8], 4.33% [at 5.58 µM]. The figures for the activity change, negative = inhibition in test [17] and in test [18] were -9.17% [at 8.39 µM] and -2.06% [at 8.38 µM], respectively.
As to `O=CC(Br)(Br)Br`, the Potency is 8.61 µM (active) in [1] and 3.05 µM (active) in [2]. The Potency entry in test [3], in test [4], in [5], in [6], in [13] and in test [7] was “inactive” each time. For the same compound, the Potency result in [14], in test [8], in test [9], in [16], in test [11] and in test [18] was “inactive” in each case.
As to `Clc1cc(C(Cl)(Cl)Cl)cnc1Cl`, the Potency result in test [1], in test [19], in test [3], in test [4], in test [5] and in test [6] was “inactive” in each case. For the same compound, the Potency entry in [12], in [13], in [7], in [20], in [15] and in test [8] was “inactive” each time. Also, the Potency entry in test [9], in [16], in test [17], in test [11] and in test [18] was “inactive” each time.
Turning to `BrCCCCCCBr`, the Potency result in test [1], in [19], in [3], in test [4], in [5] and in [6] was “inactive” in each case. In addition, the Potency result in [13], in [7], in test [14], in [15], in [8] and in test [9] was “inactive” in each case. The Potency entry in [16], in [10] and in [11] was “inactive” throughout. The Potency in [12] was 20.4 µM (active).
Consider `CC#Cc1cc(C)nc(Nc2ccccc2)n1`, for which the Potency result in test [1], in test [19], in [3], in test [4], in test [5] and in test [6] was “inactive” each time. For the same compound, the Potency result in [12], in test [13], in test [7], in [20], in test [15] and in test [8] was “inactive” in each case. For the same compound, the Potency entry in [9], in test [17] and in test [18] was “inactive” in each case.
In the case of `Cc1cc(C)c(C(=O)P(=O)(C(=O)c2c(C)cc(C)cc2C)c2ccccc2)c(C)c1`, the Potency result in test [1], in [19], in test [3], in [4], in test [5] and in test [6] was “inactive” each time. The Potency result in test [12], in test [13], in test [7], in test [14], in test [15] and in [8] was “inactive” in each case. In addition, the Potency result in test [9], in test [16], in [10], in [11] and in test [18] was “inactive” in each case.
